# The campaign covered roughly 63,000 compounds. About 1,100 (1.7%) were called active. Only a selection was taken, and actives are over-represented in it overall. Potency and affinity values are given separately. Unmarked numbers belong to inactive results. Rule as the data show it: active = cytotoxicity above about 50%; inactive = the rest.
# Assay: cytotoxicity in HPDE-C7 cells, cell-based, fluorescence, HTS (AID 430);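 also: cells exposed to compound for 48 hours before viability readout; 0% = vehicle and 100% = reference cytotoxic drug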
# Details: HPDE-C7 pancreatic duct cells viability, at 10 µM, stronger effect = higher value
row,Compound,cytotoxicity
1,COc1cccc(-c2noc(CCC(=O)Nc3cccnc3)n2)c1,2%
2,Cc1ccc(N(CC(O)CN(C)C)S(=O)(=O)c2ccccc2)cc1 (stereo not given),3.3%
3,Cc1ccc(NC(=O)NC2(C(=O)NCc3ccco3)CCCCC2)cc1,-5.6%
4,Cc1cc(NC(=O)CS(=O)(=O)c2cn(Cc3cccc(F)c3)c3ccccc23)no1,-2.5%
5,Cc1ccccc1NC(=O)C1CCCN(S(=O)(=O)c2cnc[nH]2)C1 (stereo not given),-5.3%
6,O/N=C(\Cc1cscn1)c1ccc(O)cc1O,-6.8%
7,Cc1cccc(OCCC(=O)Nc2ccc(S(=O)(=O)N3CCCC3)cc2)c1,-7%
8,CCc1cc(C(=O)COc2ccccc2F)c(O)cc1O,5.5%
9,CCCCOC(=O)n1c(=O)oc2cc(S(=O)(=O)N3CCCCC3)ccc21,4.7%
10,CCc1c(C)nc2cc(-c3ccc(OC)c(OC)c3)nn2c1N1CCCC1,8.9%
11,COc1ccc2nc(NCCO)[nH]c2c1,-13.5%
12,COc1cc(C2c3c(n[nH]c3C)C(=O)N2c2ccc(Br)cc2)ccc1O (stereo not given),27.9%
13,Cn1cc(/C=N/n2cnc3scc(-c4ccc(Cl)cc4)c3c2=O)c2ccccc21,89.3% (active)
14,COc1ccc2nc(-c3ccccc3)[nH]c2c1,-3.7%
15,O=C(Nc1ccc(S(=O)(=O)N2CCCc3ccccc32)cc1)C1CCCO1 (stereo not given),3%
16,O=C(NC1CCN(C(=O)Nc2ccccc2)CC1)C1CCCCC1,-8.9%
17,CCCOc1ccc2nc(NC(=O)OC)[nH]c2c1,61.4% (active)
18,CC(C)OC(=O)CSc1nnc(-c2cnccn2)n1-c1ccc(Cl)cc1,9.2%
19,Cc1ccc(C2NC(=O)c3ccccc3N2)s1 (stereo not given),55.9% (active)
20,CCOCC(=O)Nc1nnc(Cc2ccc(OC)c(OC)c2)s1,-11.9%
21,CCOC(=O)c1c(C)oc2ccc(NS(=O)(=O)c3ccc4c5c(cccc35)C(=O)N4)cc12,64.4% (active)
22,COC(=O)CNC(=O)C(Cc1c[nH]c2ccccc12)NC(=O)OC(C)(C)C (stereo not given),-5%
23,N#Cc1c(NC(=O)CSc2nnc(-c3ccncc3)n2CC2CCCO2)sc2c1CCCC2 (stereo not given),4.8%
24,O=C1Nc2ccccc2C12OCCCCO2,-24.6%
25,CCOC(=O)c1oc2cc(O)c(CC)cc2c(=O)c1-c1ccc2c(c1)OCCO2,0.2%
26,CCCc1cc(-c2[nH]ncc2-c2ccc(C(=O)OCC)o2)c(O)cc1O,4.4%
27,O=C1CC(=O)N(Cc2cccs2)C(=O)N1,-15.3%
28,Cn1nc(-c2ccc(Cl)cc2)c2cc(C(=O)N3CCN(c4ccccn4)CC3)sc21,-0.6%
29,CCn1c(SCC(=O)Nc2nc3ccccc3s2)nnc1-c1ccc(OC)cc1,58.5% (active)
30,CSCSC1=C(C#N)C(c2ccc(Cl)cc2)C(C(C)=O)=C(C)N1 (stereo not given),-18.3%
